HCV inhibitor = qHTS Assay for Inhibitors of Hepatitis C Virus (HCV) | Huh7.5.1 HCVcc-Cre infection, luciferase reporter, 44 h | 340,000 compounds, 3.4% hits | AID 651820, 2012 | Potency, µM (highest dose often 41.8 µM), for inactives: at the top dose activity change, negative = inhibition, actives largely listed as inhibitors; further: on the % scale 0 is the no-effect control and ±100 the full control effect
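Cells seeded at 1,000/well and cultured 4 h, then compounds added followed by HCVcc-Cre virus (~0.5 moi). After 44 h further culture, luciferase substrate was added, plates held 15 min at room temperature, and luminescence read for 15 sec.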
NS1 inh = qHTS Assay for Inhibitors of Influenza NS1 Protein Function; AID 2326, 2010; Potency, µM (highest dose often 46.1 µM), for the others: at the top dose activity, positive = more growth; 270,000 compounds, 0.4% hits; calls by dose curve; further: actives are rising curves; nearly all actives have a fitted effect of over 50% in size
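Read-out: OD600 growth recovery of NS1-expressing budding yeast. Cells grown overnight at 30C in -URA glucose medium, washed, resuspended and diluted 1:100 in 2% galactose assay medium, pH 6.0. Same strain lacking NS1 served as positive control.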
Vaccinia Venus = qHTS for Stage-Specific Inhibitors of Vaccinia Orthopoxvirus: Venus Reporter Primary qHTS | 330,000 compounds, 0.46% hits | Vaccinia virus Venus reporter expression, fluorescence | AID 720580, 2013 | Potency, µM (doses to about 36.5 µM), without a hit: at the top dose activity change, negative = inhibition, hits mostly inhibitors; calls by dose curve; tested in A549 cells; further: on the % scale 0 is the no-effect control and ±100 the full control effect; nearly all actives have a fitted effect of over 30% in size
Pf growth 96h = Primary qHTS for delayed death inhibitors of the malarial parasite plastid, 96 hour incubation; Potency, µM (highest dose often 28.7 µM), for the others: at the highest dose activity change, negative = inhibition, hits mostly inhibitors; 320,000 compounds, 6.9% hits; P. falciparum luciferase reporter growth, 96 h; further: on the % scale 0 is the no-effect control and ±100 the full control effect
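Parasite growth measured via integrated firefly luciferase reporter in P. falciparum. Infected erythrocytes at 2% hematocrit, 0.05% parasitemia final were treated 96 hours at 37 C under 5% CO2, and luminescence was read.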
Pf growth 48h = Primary qHTS for delayed death inhibitors of the malarial parasite plastid, 48 hour incubation. 310,000 compounds, 5.9% hits. Potency, µM (doses to about 28.7 µM), without a hit: top-dose activity change, negative = inhibition, most hits filed as inhibitors. AID 504832, 2011. P. falciparum luciferase growth in erythrocytes, 48 h; further: on the % scale 0 is the no-effect control and ±100 the full control effect
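Cell-based growth assay: transgenic P. falciparum expressing firefly luciferase, cultured in red cells within RPMI 1640 containing 0.5% w/v Albumax, 24 mM bicarbonate and gentamycin. A drop in luciferase activity indicates inhibition.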
Vaccinia mCherry = qHTS for Stage-Specific Inhibitors of Vaccinia Orthopoxvirus: mCherry Reporter Primary qHTS; Vaccinia virus mCherry reporter infection, fluorescence; Potency, µM (series often up to 36.5 µM), for inactives: top-dose activity change, negative = inhibition, actives largely listed as inhibitors; 310,000 compounds, 0.63% hits; calls by dose curve; tested in A549 cells; further: on the % scale 0 is the no-effect control and ±100 the full control effect; nearly all actives have a fitted effect of over 35% in size
* marks the source's active call; other numbers are inactive results; i = inactive; ? = inconclusive; . = no result given; [ ] = another dose, or the depositor's remark. This is a sample that favours compounds with a hit; in the whole collection about 11% have one here. Unless noted, the call rests on the fitted dose curve; in most records, active means well fitted inhibition curve with a large enough effect; inconclusive means small, poorly fitted or top-dose-only effect, or another doubt; inactive means no such curve, though single readings can be large or run the other way. Potency means the concentration at half of the fitted maximal effect.

SMILES	HCV inhibitor	NS1 inh	Vaccinia Venus	Pf growth 96h	Pf growth 48h	Vaccinia mCherry
CC(=O)C1=C(C)N=c2s/c(=C/c3ccc4c(c3)OCO4)c(=O)n2C1c1ccc(N(C)C)cc1 (configuration not stated)	-3.5%	?	6.2%	.	.	i
Cc1nc2ccccc2nc1OCC(=O)Nc1cc(C(F)(F)F)ccc1N1CCOCC1	?	-10.2%	-20.6%	5.6%	11.7µM*	.
CCCCNC(=O)c1ccccc1NC(=O)CN(c1ccccc1)S(=O)(=O)N(C)C	-4.8%	-5.4%	4.0%	36.3%	?	-3.8%
CCNS(=O)(=O)c1ccc(NC(=O)c2ccccc2OCC)cc1	5.62µM*	-4.3%	-10.0%	.	-5.0%	-14.9%
O=C(Nc1cc(N2CCCCC2)ncn1)c1ccccc1	-18.1%	-11.1%	-5.9%	4.8%	23.3%	i
COc1ccc(C)cc1S(=O)(=O)N(C)CC(N)=O	1.1%	-0.6%	-6.0%	10.4µM*	-7.3%	.
CNCC/C=C1/c2ccccc2CSc2ccccc21	10µM*	-4.4%	?	?	?	?
COc1ccc(-c2cc(C3CCN(c4ccc(C(C)=O)cc4[N+](=O)[O-])CC3)[nH]n2)cc1	11.2µM*	?	.	?	?	.
Cc1cc(=O)oc(C)c1C(=O)NCCC(C)C	14.7%	?	.	4.15µM*	24.6%	.
COC(=O)c1cc(=O)n(Cc2ccco2)c(=Nc2ccc(F)cc2)s1	?	-4.1%	?	43.0%	?	?
CC(SC1=Nc2ccccc2C2CC=NN12)C(=O)NC1(C#N)CCCCC1 (configuration not stated)	?	.	-9.0%	8.28µM*	?	i
Cc1ccc(S(=O)(=O)N2CCN(C(=O)CCc3c[nH]c4ccccc34)CC2)cc1	-8.7%	.	.	?	?	.
CCCCn1c(C(C)NC(=O)c2cccs2)nc2ccccc21 (configuration not stated)	?	-11.3%	-5.8%	32.9%	?	-8.5%
COc1ccc(C(=O)Nc2cccc(OC)c2)cc1	-5.0%	-49.6%	.	12.0%	.	.
O=C(c1ccco1)N(CCC(c1ccccc1)c1ccco1)Cc1ccc(F)cc1 (configuration not stated)	?	2.9%	.	?	?	.
CC(=O)Nc1ccc(OCC(=O)NCc2ccccc2)cc1	10.5%	12.8%	4.3%	3.3%	13.2%	i
C=C1[C@@H](O)[C@H](Cc2ccccc2)N(Cc2ccccc2Br)S1(=O)=O	23.3%[8.37 µM]	.	10µM*	.	.	10µM*
CN(C)c1ccc(-c2c3ccccc3nc3ccccc23)cc1	.	.	5.1%	.	.	14.8%
O=C1CN(c2nc(-c3cccs3)nc3sc4c(c23)CCCC4)CCN1	5.62µM*	-1.1%	?	?	-21.5%	-21.8%
COC(=O)C1OC2(OC1C(=O)OC)c1ccccc1-c1ccccc12 (configuration not stated)	4.3%	-52.5%	19.8%	?	13.7%	.
N=c1n(CCO)c2ccccc2n1CCOc1ccc(Cl)cc1Cl	?	-8.2%	11.2µM*	2.3%	.	?
O=C(O)CCN1C(=O)/C(=C\c2ccncc2)SC1=S	5.4%	.	-16.0%	-18.1%	?	i
Cc1ccc(NC(=O)CCNC(=O)Cn2cnc3ccccc3c2=O)cc1F	5.7%	5.4%	-2.5%	9.5%	-4.4%	-13.3%
CC12CCC(=O)N1C(C(=O)Nc1nc(-c3ccc(F)cc3)cs1)CS2 (configuration not stated)	-56.4%	.	-9.3%	-1.6%	?	i
NC(=O)C1CCCN(C(=S)Nc2cccc3ccccc23)C1 (configuration not stated)	-4.9%	1.8%	-5.9%	13.1µM*	3.4%	-17.8%
SMILES	HCV inhibitor	NS1 inh	Vaccinia Venus	Pf growth 96h	Pf growth 48h	Vaccinia mCherry
COc1cc(/C=N/OCC(=O)NC23CC4CC(CC(C4)C2)C3)ccc1OCc1ccccc1	?	-8.5%	?	9.28µM*	?	?
CCOc1ccc(Cn2c(=O)sc3ccccc32)cc1OC	10µM*	-30.2%	.	?	53.0%	.
COCCN1C[C@@H](CO)O[C@@H](n2cnc3c(NCCCO)ncnc32)C1	.	.	-18.6%	.	.	-12.9%
O=C(CCCCCN1C(=O)CCC1=O)Nc1ccc(Br)cc1F	-1.7%	-0.9%	-7.6%	1.04µM*	18.6%	.
Cc1ccc(-n2c(SCC(=O)Nc3ccc4c(c3)OCCO4)nc3c([nH]c4ccccc43)c2=O)cc1	.	.	-14.0%	.	.	-12.7%
N=c1n(CCO)c2ccccc2n1Cc1ccccc1Cl	22.4µM*	-9.8%	-24.4%	?	-26.6%	-12.0%
O=c1cc(-c2ccccc2)[nH]c2ccccc12	-26.5%	-67.3%	?	2.4%	1.47µM*	?
CCOc1ccc(NC(=O)CN(C)Cc2ccc3c(c2)OCO3)cc1S(=O)(=O)N1CCCC1	?	.	.	3.29µM*	?	.
Cc1cccc(CSc2nc3ccncc3n2CC(=O)Nc2ccc(C)c(C)c2)c1	-1.8%[8.37 µM]	25.3%	.	3.7µM*	1.4%	.
CN(C)c1ccc2nsnc2c1[N+](=O)[O-]	16.3%	4.9%	-15.9%	8.3%	20.7%	-26.7%
COc1ccc(NC(=O)NC(C)c2ccccc2)cc1 (configuration not stated)	-0.4%	9.0%	-13.7%	-29.3%	10.5%	-14.3%
Cc1cccc(C(=S)N2CCOCC2)n1	16.0%	.	.	-18.7%	-29.4%	.
O=C(CCCc1c[nH]c2ccccc12)N1CCN(S(=O)(=O)c2cccs2)CC1	12.6µM*	-20.0%	.	?	?	.
Cc1[nH]c2ccccc2c1SCc1nnc(SCc2ccc(Cl)cc2)n1C	11.2µM*	-0.4%	-24.4%	?	14.7µM*	?
CC1Oc2ccccc2N(CC(=O)N2CCCC2)C1=O (configuration not stated)	0.2%	23.1%	-5.5%	4.65µM*	0.0%	i
COc1cccc(OC)c1C(=O)Nn1c(-c2cccc(C)c2)nc2ccccc2c1=O	-27.1%	.	-5.1%	?	-22.0%	-6.0%
Cc1cccc(C)c1OCC(=O)N[C@@H](Cc1ccccc1)[C@@H](O)C[C@H](Cc1ccccc1)NC(=O)[C@H](C(C)C)N1CCCNC1=O	.	.	?	6.75µM*	3.38µM*	i
O=C(CCl)N(c1ccccc1)c1ccccc1	8.91µM*	2.3%	-7.6%	4.15µM*	1.65µM*	i
CC1CC(C)CN(C(=O)C2CCCN(c3ncnc4c3nc3n4CCCCC3)C2)C1 (configuration not stated)	-14.1%	-25.3%	-12.2%	0.8%	?	i

Screens as filed in PubChem.
